Data taken from PubChem BioAssay (Tox21).
Inconclusive results are not listed. Entries that show only a call come without a potency. Unmarked numbers belong to inactive results. Active and inactive are the calls of the source. The call rests on the fitted dose curve; in most records, active means well fitted cell-killing curve with a large enough effect in the repeat runs; inconclusive means weak or mixed curves, or effect the other way; inactive means flat fitted curve, though single readings scatter.

Assay: cAMP Responsive Elements (CRE) small molecule agonists, cell-based qHTS assay: qHTS cell viability counter screen (AID 2060914);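 further: viability read after 3 h of compound exposure; nearly all actives have a fitted effect of over 50% in size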
Conditions: CRE-bla HEK293T viability, CellTiter-Glo luminescence, 5 h; series mostly up to 92.4 µM
Outline: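 CRE-bla HEK 293T cells, plated 18 h at 37 °C, were exposed to compounds for 3 h at 37 °C/5% CO2. Viability was then measured in the same wells by CellTiter-Glo luminescence after 30 min at room temperature.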
With `CC(CCO)CC(C)(C)C` (stereo not given) the Potency was “inactive”.
With `Cc1ccc(Cl)cc1N` the Potency was “inactive”.
With `Cc1cc(=O)[nH]c(=S)[nH]1` the Potency was “inactive”.
For `C=Cc1ccc(OC(C)=O)cc1`, the Potency was “inactive”.
With `CCCCCCCC/C=C\CCCCCCCC(=O)O` the Potency was “inactive”.
In the case of `O=C(CO)[C@@H](O)[C@H](O)[C@@H](O)CO`, the Potency is reported as “inactive”.
In the case of `CCC(C)(C)C1CCC(=O)CC1`, the Potency is reported as “inactive”.
With `N[C@@H](Cc1cc(I)c(Oc2ccc(O)c(I)c2)c(I)c1)C(=O)O` the Potency was “inactive”.
In the case of `CCCCNC1CC(C)(C)NC(C)(C)C1`, the Potency is reported as “inactive”.
In the case of `C/C=C/C(=O)Oc1c(CCCCCC(C)C)cc([N+](=O)[O-])cc1[N+](=O)[O-]`, the Potency is reported as “inactive”.
In the case of `C=C(C)C(=O)OCC[N+](C)(C)C`, the Potency is reported as “inactive”.
For `CCCC(=O)O[C@]1(C(=O)CC)CC[C@H]2[C@@H]3CCC4=CC(=O)CC[C@]4(C)[C@H]3[C@@H](O)C[C@@]21C`, the Potency was “inactive”.
In the case of `O=C1CCCCCN1SSN1CCCCCC1=O`, the Potency is reported as “inactive”.
In the case of `CN1CC[C@H](c2c(O)cc(O)c3c(=O)cc(-c4ccccc4Cl)oc23)[C@H](O)C1`, the Potency is reported as “inactive”.
For `CN(C)CCc1c[nH]c2ccc(CS(=O)(=O)N3CCCC3)cc12`, the Potency was “inactive”.
In the case of `Nc1cccnc1N`, the Potency is reported as “inactive”.
In the case of `C=CCOC(=O)COCCC(C)C`, the Potency is reported as “inactive”.
In the case of `CCCCOC(=O)CC#N`, the Potency is reported as “inactive”.
With `CC(C)COCC(CN(Cc1ccccc1)c1ccccc1)N1CCCC1` (stereo not given) the Potency was “inactive”.
With `CCCCCO` the Potency was “inactive”.
In the case of `CCCOC(=O)c1ccc(N)cc1`, the Potency is reported as “inactive”.
For `CC1=Nc2ccccc2C1(C)C`, the Potency was “inactive”.
With `CCc1cc(C(N)=S)ccn1` the Potency was “inactive”.
For `O=C(O)Cc1c[nH]c2ccccc12`, the Potency was “inactive”.
For `NC[C@H](O)c1ccc(O)c(O)c1`, the Potency was “inactive”.
For `CCCCNCC`, the Potency was “inactive”.
In the case of `CC1COC(=O)O1` (stereo not given), the Potency is reported as “inactive”.
`CC1=CC[C@@H]2C[C@H]1C2(C)C` showed an activity change, negative = cytotoxicity of -0.0766% [at 18.9 µM].
For `Sc1nc2ccccc2s1`, the Potency was “inactive”.
With `CCc1ccc(O)c(C(C)(C)C)c1` the Potency was “inactive”.
In the case of `CC1(N)CCC(C(C)(C)N)CC1` (stereo not given), the Potency is reported as “inactive”.
With `NC(N)=N/N=C/c1c(Cl)cccc1Cl` the Potency was “inactive”.
With `C=CC(=O)OCC(O)COc1ccccc1` (stereo not given) the Potency was “inactive”.
With `CCn1c2ccccc2c2cc([N+](=O)[O-])ccc21` the Potency was “inactive”.
With `CC(C)COC(=O)COc1cc(Cl)c(Cl)cc1Cl` the Potency was “inactive”.
With `O=C(O)CN1C(=O)c2cccc3cccc(c23)C1=O` the Potency was “inactive”.
With `CC(C(=O)O)c1cccc(C(=O)c2ccccc2)c1` (stereo not given) the Potency was “inactive”.
In the case of `C[C@H](CS)C(=O)N1CCC[C@H]1C(=O)O`, the Potency is reported as “inactive”.
In the case of `Nc1nc2ccccc2[nH]1`, the Potency is reported as “inactive”.
With `O=[N+]([O-])c1cccc(S(=O)(=O)NCCNS(=O)(=O)c2cccc([N+](=O)[O-])c2)c1` the Potency was “inactive”.
